Compound activity deposited in PubChem BioAssay by The Scripps Research Institute Molecular Screening Center.
Only some compounds are listed: those with a hit (about 3.5% of all), similar ones and a draw of the others.
GPR151 activ – activators of human GPR151, primary screen, cell-based, PathHunter beta-arrestin, luminescence; actives 1% (n = 650,000); PathHunter beta-arrestin GPR151 cells; AID 1508602, 2020; G-protein coupled receptor 151 (Homo sapiens), Q8TDV0; activation, % at 11.2 µM; in the data active = activation above about 4.9%
FBW7 act – FBW7 E3 ligase activators, primary screen, biochemical, AlphaScreen, human. F-box/WD repeat-containing protein 7 (Homo sapiens), Q969H0. AlphaScreen FBW7–phospho-cyclin E peptide binding, activator screen. normalized activity (activation), % at 26.1 µM. actives 0.13% (n = 650,000); in the data active = normalized activity above about 1.9%;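 note: purified mutant Fbw7 with reduced substrate affinity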
MITF primary – MITF inhibitors, primary screen, biochemical, AlphaScreen, human; Microphthalmia-associated transcription factor (Homo sapiens), O75030; AlphaScreen MITF homodimerization, bead proximity signal; inhibition, % at 2.6 µM; actives 0.91% (n = 650,000); in the data active = inhibition above about 50%
TEAD-YAP block – TEAD-YAP interaction inhibition, primary screen, TEAD-YAP interaction inhibitor project, luminescence, HEK-TIYL cells; TEAD-Gal4/YAP UAS-luciferase luminescence; inhibition, % at 9.12 µM; actives 1.4% (n = 640,000); AID 1259422, 2018; in the data active = inhibition above about 32%
GPR151 confirm – GPR151 activators, triplicate retest, confirmation, cell-based, PathHunter beta-arrestin, luminescence; activation, % at 11.2 µM; 6,700 tested, under 10 active; GPR151 PathHunter beta-arrestin cells, 90 min; % of EA-reagent control over plate median; shares compounds with GPR151 activ; AID 1508609, 2020;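 active = mean percent activation across replicates above the confirmation screen cutoff of 4.91%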
GPR119 counter – GPR119 activators in beta-arrestin cells, counter-screen for GPR151 activator project, cell-based, PathHunter beta-arrestin, luminescence, triplicate; shares compounds with GPR151 activ; 90 min; 0 = compound-well median, 100 = enzyme-acceptor control; activation, % at 11.2 µM; actives 0.3% (n = 6,700); AID 1508611, 2020;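 active = mean percent activation in the counterscreen above 29.09%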;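 note: counterscreen on off-target GPR119 to flag nonselective hits from the GPR151 activator screen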
Target sequence (Q8TDV5 whole entry, looked up): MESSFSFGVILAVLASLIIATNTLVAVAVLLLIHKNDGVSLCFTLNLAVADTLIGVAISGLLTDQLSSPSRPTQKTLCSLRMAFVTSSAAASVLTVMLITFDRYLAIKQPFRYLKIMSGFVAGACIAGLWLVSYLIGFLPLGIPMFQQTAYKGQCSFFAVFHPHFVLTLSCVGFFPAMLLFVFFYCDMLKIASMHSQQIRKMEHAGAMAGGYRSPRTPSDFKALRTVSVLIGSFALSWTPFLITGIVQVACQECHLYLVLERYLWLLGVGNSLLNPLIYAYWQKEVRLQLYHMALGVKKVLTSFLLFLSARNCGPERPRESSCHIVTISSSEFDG
Hits are given with their value; . = inactive; / = no result shown.

SMILES | GPR151 activ | FBW7 act | MITF primary | TEAD-YAP block | GPR151 confirm | GPR119 counter
COc1ccc(C2=CC(=C(C#N)C#N)c3cc([N+](=O)[O-])ccc3O2)cc1OC | . | . | . | . | / | /
C/C(=C\c1ccccc1)CN1CCC(C(=O)NC(C)C)CC1 | 5.1 | . | . | . | . | .
COc1ccc(CN2CCc3nnc(C(CC(C)C)NC(C)=O)n3CC2)cc1OC (stereo not given) | . | . | . | . | / | /
COc1c(/C=C/C(=O)N2CCCCC2)c(O)c(OC)c2occc12 | . | . | . | . | / | /
CCC(C)CC(=O)Nc1nc2c(s1)C(=O)CC(C(=O)N(C)C(C)C)C2 (stereo not given) | 7.1 | . | . | . | . | .
O=c1oc2ccc(Br)cc2cc1-c1csc(-c2ccccc2)n1 | 5.2 | . | . | . | . | .
COc1ccc(/C=N/NS(=O)(=O)c2ccccc2)cc1CSc1ccccn1 | . | . | . | . | / | /
CCOC(=O)c1c(NC(=O)CSc2nnc(CNC(=O)c3cccc(F)c3)n2-c2ccc([N+](=O)[O-])cc2)sc2c1CCCCC2 | 5.5 | . | . | . | . | .
Cc1cc(NCCN(C(C)C)C(C)C)nc(-c2ccccc2)n1 | . | . | . | . | / | /
N#CCCN(Cc1cccnc1)C(=S)NC(=O)c1cccs1 | 5.6 | . | . | . | . | .
CC(=O)c1c(C)[nH]c(C(=O)OCC(=O)Nc2ccc(Br)cc2F)c1C | 5.0 | . | . | . | . | .
OCCCNc1cc(-c2ccccn2)nc(-c2ccccc2)n1 | . | . | . | . | / | /
O=C(Nc1ccc(S(=O)(=O)Nc2ncccn2)cc1)C(c1ccccc1)c1ccccc1 | 7.1 | . | . | . | . | .
S=C(Nc1ccc(Cl)cc1)Nc1ccccn1 | . | . | . | . | / | /
CC(=O)Oc1ccc(C2Nc3c(C(=O)O)ccc([N+](=O)[O-])c3C3C=CCC32)cc1 (stereo not given) | . | . | . | . | / | /
CCn1c(=O)c2ccccc2n2c(SCC(N)=O)nnc12 | 6.3 | . | . | . | . | .
Cc1ccc([N+](=O)[O-])c(OCCCN2CCN(Cc3ccccc3)CC2)c1 | . | . | . | . | / | /
O=[N+]([O-])c1ccc(S(=O)(=O)N2CCN(Cc3ccccc3)CC2)cc1 | . | . | . | . | / | /
COCCNCCCOc1c(Cl)cc(C)cc1Br | . | . | . | . | / | /
Cc1ccc(N(CC(=O)N2CCOCC2)S(=O)(=O)c2ccccc2)cc1 | 9.1 | . | . | . | . | .
COc1ccc(S(=O)(=O)N(CC(=O)NCc2ccccc2C)c2ccc(F)cc2)cc1 | . | . | . | . | / | /
NC(=O)c1ccc2nc(N3CCN(c4ccccn4)CC3)sc2c1 | 8.1 | . | . | . | . | .
COc1cc(Br)cc(C=Nc2ccc3[nH]ncc3c2)c1O | . | . | . | . | / | /
COc1cc([N+](=O)[O-])ccc1NC(=O)Nc1ccc(Cl)cc1F | 6.2 | . | . | . | . | .
O=C(NCCc1ccccc1)NC1(C(F)(F)F)Oc2ccccc2O1 | . | . | . | . | / | /
CCN(Cc1ccccc1)C(=O)Cn1c(=O)n(-c2ccc(OC)cc2)c(=O)c2ccccc21 | 7.9 | . | . | . | . | .
CCCCOC(=O)C1=C(C)NC(=O)NC1c1cc2c(cc1Br)OCO2 (stereo not given) | 5.1 | . | . | . | . | .
Cc1cc(C(=O)NCCCN=C2NS(=O)(=O)c3ccccc32)ccc1[N+](=O)[O-] | . | . | . | . | / | /
